Compounds without any hit were thinned out: in the full panel of roughly 83,000, 20% have a hit.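 Method: cells in 96-well plates; compound added at one concentration; 48 h incubation; percent growth measured; values under 10 scored active.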 The source made the active and inactive calls.
Assays:
Assay in all cases: NCI-60 one-dose screen, 48 h (100 = growth as untreated, 0 = no growth, -100 = all killed)
Conditions in all cases: 10 µM unless noted
[1] = test system: NCI/ADR-RES ovarian
[2] = test system: T-47D breast
[3] = test system: BT-549 breast
[4] = test system: MDA-MB-435 melanoma
[5] = test system: SW-620 colon
[6] = test system: HCT-116 colon
[7] = test system: HCC-2998 colon
[8] = test system: KM12 colon
[9] = test system: MCF7 breast

Measured: growth

NC(=Nc1ccccc1)N[N+](=O)[O-]
inactive: [1] 101% | [2] 97% | [3] 88.5% | [4] 118% | [5] 97.8% | [6] 101% | [7] 98.8% | [8] 106%

C/C(=C\c1ccn(-c2ccc(N)cc2C(F)(F)F)n1)[C@@H]1C[C@@H]2O[C@]2(C)CCC[C@H](C)[C@H](O)[C@@H](C)C(=O)C(C)(C)[C@@H](O)CC(=O)O1
inactive: [2] 39.1% | [3] 27% | [5] 23.9% | [9] 16.4% | [7] 14.1% | [8] 11.4%
active: [1] 1.74% | [4] -61.7%

CC(C)[C@@H]1NC(=O)[C@]2(C)CSC(=N2)c2csc(n2)CNC(=O)C[C@@H](/C=C/CCS)OC1=O
active: [2] -17.9% | [4] 5.9% | [5] 1.33% | [6] -34.8% | [7] -48% | [8] 1.21%
inactive: [1] 52% | [3] 41.7%

CC(C)(C)C(=O)OCOP(=O)(OCOC(=O)C(C)(C)C)C1CCCN(O)C1=O (configuration not stated)
inactive: [4] 36.6% | [5] 22.9%
active: [1] 1.93% | [2] 8.21% | [3] 4.85% | [9] 0.807% | [7] 5.6% | [8] -3.46%

CCCCCCC(=O)NC1=C(N2CC2)C(=O)C(NC(=O)CCCCCC)=C(N2CC2)C1=O
inactive: [1] 60.1% | [2] 11.4% | [3] 28% | [4] 13.4% | [5] 56.9% | [7] 53.9% | [8] 48.8%
active: [6] -14.1%

CCCCCCCC[n+]1ccc2ccccc2c1
inactive: [1] 95.6% | [2] 27.1% | [3] 32.3% | [4] 46.2% | [5] 75.9% | [6] 46.5% | [7] 47.4% | [8] 46.1%

C=C1C[C@](OC)([C@H](O)C(=O)N[C@@H](OC)[C@@H]2C[C@@H](O)C(C)(C)[C@@H](C[C@@H](COC)OC)O2)O[C@H](C)[C@@H]1C
active: [1] -42.3% | [2] -7.29% | [3] -59.9% | [4] -83.3% | [5] -64.3% | [9] -52.6% | [8] -41.8%

O=C(CCCCCCC(=O)Nc1ccc(N(CCCl)CCCl)cc1)NO
active: [2] -8.98% | [9] 9.37%
inactive: [1] 64.6% | [3] 58.9% | [4] 45.1% | [5] 33.2% | [7] 52.1% | [8] 63%

CCCCOc1ccc(C(N)Cc2ccccc2)cc1 (configuration not stated)
inactive: [1] 105% | [2] 92.5% | [3] 101% | [4] 43.2% | [5] 87.5% | [6] 86.4% | [7] 29.9% | [8] 98.5%

O=C(Nc1ccc([N+](=O)[O-])cc1)C(Cl)(Cl)Cl
inactive: [1] 99.6% | [2] 80.7% | [3] 91.6% | [4] 104% | [5] 105% | [9] 85.9% | [8] 97.1%

CCC(O)(CN)c1ccccc1 (configuration not stated)
inactive: [1] 105% | [2] 99.6% | [3] 104% | [4] 105% | [5] 100% | [9] 102% | [7] 106% | [8] 103%

CCN1C(=O)C(=C/C=C/c2ccccc2)C(=O)N(CC)C1=O
inactive: [1] 78.6% | [2] 96.3% | [3] 91.9% | [4] 29.9% | [5] 26.5% | [9] 74.5% | [7] 112% | [8] 86.5%

N#C[S-].[Au+].c1ccc(CN2[CH-]N(Cc3ccccc3)C(c3ccccc3)=C2c2ccccc2)cc1
active: [2] 7.11% | [6] 8.06%
inactive: [1] 59.8% | [3] 23.4% | [4] 13.3% | [5] 17.9% | [7] 30.9% | [8] 14.2%

COC(=O)[C@@H](C)C[C@H](Cc1ccccc1)NC(=O)c1csc([C@@H](C[C@H](C(C)C)N(C)C(=O)[C@H](C)NC(=O)[C@H]2CCCN2C)OC(C)=O)n1
active: [4] -27.1%
inactive: [1] 92.4% | [2] 50.9% | [3] 36.9% | [5] 28.5% | [7] 62.8% | [8] 30.7%

CCOC(=O)[C@@H](C)C[C@H](Cc1ccccc1)NC(=O)c1nc([C@@H](C[C@H](C(C)C)N(C)C(=O)[C@@H](NC(=O)[C@H]2CCCCN2C)C(C)C)OC(C)=O)sc1CCOCc1ccccc1
inactive: [2] 24.7%
active: [1] 1.07% | [3] -50.9% | [4] -58.3% | [5] 6.51% | [6] -33.7% | [7] -59.6% | [8] -39.8%

— PubChem BioAssay (NCI)
